Test results published in the supplement of paper PMC6555819.

Tests used:
Experiment in all cases: PBM binding z-score (relative to random genomic background probes); higher = stronger binding; sequences stand for … in GC…GCGATTGACAGCGTAGAATGAAGG
[1] = tested on: FXR:RXRa (NR concentration 270 nM, RXRa partner concentration 90 nM)
Summary of the method: (§1)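 Binding z-scores were set against random background probes. The data came from custom Agilent 4×180K protein-binding microarrays carrying double-stranded probes with 34-nt variable regions, incubated 1 h with ligand-free nuclear receptor dimers. Partner-specific antibodies detected binding, and scanned fluorescence was regression-normalized.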

[2] = tested on: LXRa:RXRa (NR concentration 270 nM, RXRa partner concentration 90 nM)
Summary of the method: as §1

[3] = tested on: LXRa homodimer (NR concentration 270 nM)
Summary of the method: as §1

[4] = tested on: LXRb:RXRa (NR concentration 270 nM, RXRa partner concentration 90 nM)
Summary of the method: as §1

[5] = tested on: LXRb homodimer (NR concentration 270 nM)
Summary of the method: as §1

[6] = tested on: PPARa:RXRa (NR concentration 270 nM, RXRa partner concentration 90 nM)
Summary of the method: as §1

[7] = tested on: PPARg:RXRa (NR concentration 180 nM, RXRa partner concentration 90 nM)
Summary of the method: as §1

[8] = tested on: PPARg:RXRa 270nM:90nM, anti-RXR (NR concentration 270 nM, RXRa partner concentration 90 nM)
Summary of the method: as §1

[9] = tested on: PPARg:RXRa 30nM:10nM, anti-RXR (NR concentration 30 nM, RXRa partner concentration 10 nM)
Summary of the method: as §1

[10] = tested on: PPARg:RXRa 90nM:30nM, anti-RXR (NR concentration 90 nM, RXRa partner concentration 30 nM)
Summary of the method: as §1

Sequence	PBM binding z-score [1]	PBM binding z-score [2]	PBM binding z-score [3]	PBM binding z-score [4]	PBM binding z-score [5]	PBM binding z-score [6]	PBM binding z-score [7]	PBM binding z-score [8]	PBM binding z-score [9]	PBM binding z-score [10]
AGTCAAAGTTTAGGACGAGGTAACGTAAAGCACG	0.493	-0.103	-0.205	-0.158	-0.175	0.331	0.904	0.793	0.252	0.625
CAGGCTAGGTCAGGGCCAGTATAGGAGGAACGTT	1.56	0.779	-0.274	0.278	-0.895	2.06	1.39	1.07	-0.194	0.297
CCAGACAGGTGAGAGGGTAACTCAGCCTCGATTA	0.0104	0.0679	-0.0244	0.043	-0.609	1.65	1.99	2.94	0.655	2.18
CGTATTAGTTGACCATAAGGGCAACCGAAGCTCG	0.6	0.437	0.259	0.258	0.134	0.617	0.684	0.523	-0.0743	0.805
TCGAGTAGGTTAGGAGCATTCAGAATGGCGTCGA	-0.126	-0.0909	-0.756	-0.438	-1.39	0.24	0.0725	0.668	0.928	0.741
ATCTCTACGTAACCAAGTTCAGTGAATGCCGAAC	0.0268	0.0264	0.728	0.389	1.1	0.166	0.223	0.137	0.163	0.36
CCTACTGGGCCATTCAGAGATCATTGATCATATG	-0.238	-0.231	-0.224	-0.409	-0.653	0.219	0.557	0.204	-0.621	-0.372
AATACAGGGTCATCGTAGGCCAGAGTACGCACAG	7.52	6.07	2.44	4.7	1.5	5.73	6.55	6.09	2.58	4.87
ATATCTAGGTTAGCTGGGGTCATTCAGACTAGGC	4.62	5.44	3.33	4.64	2.06	5.23	5.59	5.22	2.61	4.47
TCTAGCAGGCCTGAGGGTCACTCAAGAGGTACGG	1.03	1.18	-0.547	1.32	-1.24	2.38	0.588	1.57	1.62	1.44
TGTCAAAGTTCAAAGGTAAAGTAAGTATCCACAC	7.42	6.49	3.99	4.8	1.68	5.87	8.7	7.81	5.23	7.51
CGTCCAAGGCCATAGGAGGTCAGTGAAGACAGAT	2.46	3.14	0.814	1.69	-0.756	2.21	0.688	0.571	-0.185	0.133
TCGAGTAGGTTACGGGCATTCAGAATGGCGTCGA	0.0323	0.894	-0.574	-0.0129	-1.41	1.33	1.14	1.54	0.893	1.06
GTACCAAAGTGAATAGGTCGTTGATGAGTAGGCG	-0.437	-0.179	0.178	-0.156	-0.573	0.468	0.56	0.234	0.0456	-0.0827
TCTAGTTGGTCACGGAGGTCGCACACGACGGGTA	0.941	1.09	-0.0222	1.04	0.0566	2.04	1.61	2.28	2.83	2.43
TCTTGTAGCTCAATAGAGGTTAAGAAAGTGCGCT	0.285	3.13	0.267	1.49	-0.618	1.52	-0.424	0.893	1.96	1.41
GTACCAATGTGAATAGGTCGTTGATGAGTAGGCG	-0.0565	-0.171	-0.443	-0.196	-0.467	0.275	0.47	-0.162	-0.118	-0.255
CCTACTGTGCCATCAGGTCATTGATATCAACGTT	2.23	2.1	2.57	2.75	1.14	2.82	2.29	3.15	1.39	2.7
ACTATTAGTTGAGACGAGGGCAGCCGATAGGTTG	0.474	-0.24	-0.315	-0.195	0.184	-0.0872	0.689	-0.013	0.136	-0.0374
CGTCCAAGTTCATAGGAGGTCAGTGAAGACAGAT	5.25	6.43	3.8	4.3	0.586	3.83	1.6	2.43	0.744	1.47
TCTATTAGTAGAAGGGCAACCGACGAGTCCGTTT	0.288	0.212	0.0189	0.17	-0.103	0.688	0.23	1.93	3.29	2.44
TCGAGTAGGTTACAAATGGGGCATTCAGCTTTCT	0.181	1.08	-0.216	1.01	-0.699	1.25	0.565	1.21	1.43	1.04
TCTATTAGTTGAAGGACAACCGACGAGTCCGTTT	0.875	0.862	0.762	0.67	0.653	0.754	0.353	2.04	4.25	3.08
CGAACTAGGTCATCCAGGACGGTGAATACATTGA	4.05	2.29	0.0785	1.64	-0.427	4.85	7.27	6.3	3.61	5.41
